The results in this text go back to ChEMBL document CHEMBL3988442, “University of Dundee, Small-Polar-MMV Screening Library” (2021).

Screen size: about 48,000 compounds; about 13,000 (27%) showed an effect of 50% or more. Some of the results follow.

This assay deals with Wolbachia pipientis. Put plainly: Anti-Wolbachia Cell-Based Screen. Format: functional. Further details: scale not given: in the data most compounds retested in dose-response had high values. Particulars: 5 µM.
`O=C(CN1CCCCC1Cn1cncn1)NCCC1=CCCCC1` (centres undefined): the “Percent Effect” value is -14.45%.
For `FC(F)(F)c1cc(C2CCCN(Cc3cccnc3)C2)n[nH]1` (centres undefined) the value was 5.486%; for `O=C(NCC1CCOC1)c1csc(-c2cccc(Cl)c2)n1` (centres undefined), 7.495%; for `Cc1nc(-c2ccccc2)n(CC(=O)NC(C2CC2)C2CC2)n1`, -13.82%.
As for `O=C(c1cc(C2CC2)[nH]n1)N1CCN(Cc2ccc(Cl)cc2)CC1`, the “Percent Effect” value is on record as 91.65%.
For `CNS(=O)(=O)c1ccccc1N1CCN(C(C)C(N)=O)CC1` (centres undefined) the value was -9.322%; for `CN(C)CCN1CCC(NC2CSCCc3ccccc32)CC1` (centres undefined), -11.44%.
With `CCNC(=O)CCc1c(C)nc2cc(O)nn2c1C`, the “Percent Effect” value is 5.527%.
For `COc1cccc(-c2nc(CNCCCn3cccn3)cs2)c1` the value was 28.1%.
For `Cl.Fc1cccc(CN2CCC(c3cc4ncccc4cn3)CC2)c1F` the value was 64.82%; for `Cc1ccc(CNC(=O)Nc2nncs2)n1C`, -4.226%.
Then `CCOCCCC(=O)N1CCN(c2cccc(OC)c2)C(C)C1` (centres undefined), with 5.389%; and `Cc1ccc(S(=O)(=O)N2CCN(CCC(N)=O)CC2)s1`, with 97.05%.
For `COc1ccc(-c2cccc(CC3(C(=O)O)CCOCC3)c2)cc1`, the “Percent Effect” value is on record as 106.8%.
For the compound `C[C@]1(O)CN(Cc2ncccc2F)CC[C@@H]1Oc1cccc(F)c1`, the “Percent Effect” value was 113.6%.
On to `CN1C[C@H](O)[C@]2(CCN(C(=O)COc3ccccc3)C2)S1(=O)=O`, for which the “Percent Effect” value was determined as 115.7%.
For the compound `Fc1cccc2[nH]c(CN3CCc4cncnc4C3)nc12`, the “Percent Effect” value worked out at 8.027%.
Take `Nc1nccnc1CC1CCCN(Cc2c[nH]c3ccccc23)C1` (centres undefined): the “Percent Effect” value came to 102%.
Then `COCCN1CCc2cc(C(=O)O)c(-c3ccoc3)nc2CC1.O=C(O)C(F)(F)F.O=C(O)C(F)(F)F`, with -9.804%; and `NC(=O)C(NC(=O)CSCc1ccc(Cl)s1)c1ccccc1` (centres undefined), with 12.02%; and `CC(C)c1nc(C(=O)N2CCc3ccccc3C2C(=O)O)cs1` (centres undefined), with -0.5058%.
Then `CC(C(=O)Nc1ccnn1C(C)C)N1CCN(Cc2ccccc2)CC1` (centres undefined), with -23.16%; and `O=C(NCCCn1cccn1)C1CCC(=O)N(CC2CCCCC2)C1` (centres undefined), with -8.272%.
For `Cc1cc(-c2ccncc2)ccc1OCC(N)=O` the value was -1.496%; for `O=C(Nc1cnccn1)[C@@H]1COC[C@H]2CN(c3ncc(F)cn3)C[C@H]21`, -14.05%.
On to `CCn1ccnc1CN1CCN(C(C)C(=O)N2CCCCCC2)CC1` (centres undefined), for which the “Percent Effect” value is given as 83.63%.
With `Cc1cc(N(C)C)nc(C2COCCN2Cc2cscn2)n1` (centres undefined), the “Percent Effect” value was determined as 100.1%.
As to `CNc1cncc(C2CCCN2Cc2c[nH]cn2)n1` (centres undefined), the “Percent Effect” value is -2.81%.
Turning to `CCCNC(=O)C(C)N1CCC(C(=O)Nc2cnn(CC)c2)CC1` (centres undefined), the “Percent Effect” value amounted to 103.7%.
As to `CCNC(=O)c1ccc2ccc(N(CC)CC)n2c1`, the “Percent Effect” value is given as 1.029%.
Turning to `CN1CCCN(C(=O)c2cnc(Cc3c(Cl)cccc3Cl)nc2O)CC1`, the “Percent Effect” value is reported as 6.628%.
Then `Cc1nc(N2CCCCC2)ncc1-c1cc(O)[nH]n1`, with 24.53%; and `c1cncc(-c2noc(CNC3CCCN(c4cccnn4)C3)n2)c1` (centres undefined), with -17.88%; and `CN(C)c1cncc(C2CCN(CC3(O)CCCCC3)CC2)n1`, with 90.17%.
